Data: PubChem BioAssay (EPA / NIEHS)
Results filed as inconclusive are left out. Calls of active or inactive are those of the source. Rule for the calls, unless noted: active = hit-call score of the fitted dose curve at least 0.9, where 1 is the maximum; inactive = score below 0.9.

Assays:
[1] = biological target: Cellular tumor antigen p53 (Homo sapiens) (UniProt P04637); assay: ATG_p53_CIS: Attagene CIS-FACTORIAL HepG2 Assay for human p53 Transcription Factor (AID 2282994); details: HepG2 p53 cis-element reporter, Attagene mRNA; actives raise or lower the signal
Summary of the method: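 Endogenous p53 activity read in transiently transfected HepG2 from a cis-element-driven reporter transcript after 24 h exposure. RNA reverse-transcribed, PCR-amplified, fluorescently labelled and sized by capillary electrophoresis; gain or loss fitted against DMSO baseline.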

[2] = BSK_3C_TissueFactor: BioMAP Diversity Plus: 3C Assay for Tissue Factor Biomarker Activity (AID 2282997); details: BioMAP 3C HUVEC, tissue factor biomarker readout; actives raise or lower the signal
Summary of the method: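 HUVEC, 3C system, 24 h post-dose; Tissue Factor by ELISA; bidirectional fit vs DMSO baseline.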

[3] = BSK_3C_uPAR: BioMAP Diversity Plus: 3C Assay for Urokinase-type plasminogen activator receptor (uPAR) Biomarker Activity (AID 2282998); details: BioMAP 3C HUVEC, uPAR biomarker ELISA; actives raise or lower the signal
Summary of the method: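 Primary human umbilical vein endothelial cells, 3C system; surface uPAR measured by ELISA 24 h after dosing. Cytotoxicity via SRB total protein in parallel cultures; bidirectional fit against DMSO.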

[4] = BSK_3C_VCAM1: BioMAP Diversity Plus: 3C Assay for Vascular cell adhesion molecule 1 (VCAM1) Biomarker Activity (AID 2282999); details: BioMAP 3C HUVEC, VCAM1 ELISA, cytokine-stimulated; actives raise or lower the signal
Summary of the method: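 Vascular primary endothelium (human umbilical vein) was exposed to chemicals and assayed 24 h later. VCAM-1 levels came from ELISA, with DMSO serving as baseline for bidirectional fitting.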

[5] = BSK_4H_Eotaxin3: BioMAP Diversity Plus: 4H Assay for Eotaxin 3 Biomarker Activity (AID 2283000); details: primary human endothelial cells (HUVEC); actives raise or lower the signal
Summary of the method: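 Readout is Eotaxin-3 (CCL26) level by ELISA in primary human umbilical vein endothelial cells harvested 24 h after chemical exposure; activity fitted in both directions against DMSO control.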

[6] = biological target: human Peroxisome Proliferator-activated Receptor alpha (PPARa), PPARA (gene 5465) (UniProt Q07869); assay: ATG_PPARa_TRANS: Attagene TRANS-FACTORIAL HepG2 Assay for human Peroxisome Proliferator-activated Receptor alpha (PPARa) (AID 2283001; active = hit-call score of the fitted dose curve at least 0.9, where 1 is the maximum;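 for AC50: potency for gain of reporter signal over DMSO so agonist or activator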)
Summary of the method: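 Cells (HepG2) are transfected with multiple reporter transcription units, exposed to chemical for 24 h, then total RNA is reverse-transcribed and amplified. Labelled products are quantified by capillary electrophoresis; induction is referenced to DMSO.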

[7] = biological target: human Peroxisome Proliferator-activated Receptor delta (PPARd), PPARD (gene 5467) (UniProt Q03181); assay: ATG_PPARd_TRANS: Attagene TRANS-FACTORIAL HepG2 Assay for human Peroxisome Proliferator-activated Receptor delta (PPARd) (AID 2283002; active = hit-call score of the fitted dose curve at least 0.9, where 1 is the maximum)
Summary of the method: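 Multiplexed trans-activation format: HepG2 liver cells expressing exogenous NR-Gal4 chimeras and GAL4-UAS reporters were exposed for 24 h. Reporter mRNA was detected by RT-PCR with capillary electrophoresis fluorescence; activity fitted as gain of signal relative to DMSO.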

[8] = read-out: Intercellular Adhesion Molecule 1 (ICAM1), ICAM1 (gene 3383); assay: BSK_3C_ICAM1: BioMAP Diversity Plus: 3C Assay for Intercellular Adhesion Molecule 1 (ICAM1) Biomarker Activity (AID 2283003); details: primary human endothelial cells (HUVEC); actives raise or lower the signal
Summary of the method: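 ELISA readout of ICAM1 in human umbilical vein endothelial cells in the 3C system, taken 24 h post-dose. Gain or loss of signal versus DMSO was fitted in both directions, with SRB total-protein staining run in parallel.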

[9] = biological target: human Retinoic Acid Receptor beta (RARb), RARB (gene 5915) (UniProt P10826); assay: ATG_RARb_TRANS: Attagene TRANS-FACTORIAL HepG2 Assay for human Retinoic Acid Receptor beta (AID 2283004; active = hit-call score of the fitted dose curve at least 0.9, where 1 is the maximum)
Summary of the method: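 Readout is reporter mRNA induction: RNA reverse-transcribed, PCR-amplified, FAM-labelled, HpaI-cut and resolved by capillary electrophoresis. Transiently transfected HepG2 cells carrying exogenous NR–Gal4 chimeras were dosed for 24 h; activity fitted upward relative to DMSO.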

[10] = biological target: Retinoic acid receptor alpha (Homo sapiens) (UniProt P10276); assay: ATG_RARa_TRANS: Attagene TRANS-FACTORIAL HepG2 Assay for human Retinoic Acid Receptor alpha (RARa) (AID 2283005; active = hit-call score of the fitted dose curve at least 0.9, where 1 is the maximum)
Summary of the method: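 HepG2 cells transiently transfected with multiple reporter units expressing chimeric RARα-GAL4 fusion, with GAL4-UAS-driven reporters. After 24 h compound exposure, reporter mRNA induction quantified by RT-PCR and capillary electrophoresis with fluorescent labeling; gain-of-signal fitted relative to DMSO control.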

Measured: AC50

Sequence of human Peroxisome Proliferator-activated Receptor delta (PPARd), PPARD (gene 5467) (Q03181 whole entry, looked up, the tested form may be a part): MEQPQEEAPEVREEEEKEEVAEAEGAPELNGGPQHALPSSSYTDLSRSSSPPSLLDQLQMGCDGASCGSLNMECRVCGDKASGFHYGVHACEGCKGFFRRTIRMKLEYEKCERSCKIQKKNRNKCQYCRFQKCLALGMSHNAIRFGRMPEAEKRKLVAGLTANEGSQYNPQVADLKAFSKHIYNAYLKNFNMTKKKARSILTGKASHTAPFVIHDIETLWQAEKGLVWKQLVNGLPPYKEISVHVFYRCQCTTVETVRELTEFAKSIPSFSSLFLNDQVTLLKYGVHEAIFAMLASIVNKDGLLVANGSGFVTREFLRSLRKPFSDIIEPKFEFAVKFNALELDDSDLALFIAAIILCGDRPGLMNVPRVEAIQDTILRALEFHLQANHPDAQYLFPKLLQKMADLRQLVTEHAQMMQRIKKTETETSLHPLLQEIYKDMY
Sequence of human Retinoic Acid Receptor beta (RARb), RARB (gene 5915) (P10826 whole entry, looked up, the tested form may be a part): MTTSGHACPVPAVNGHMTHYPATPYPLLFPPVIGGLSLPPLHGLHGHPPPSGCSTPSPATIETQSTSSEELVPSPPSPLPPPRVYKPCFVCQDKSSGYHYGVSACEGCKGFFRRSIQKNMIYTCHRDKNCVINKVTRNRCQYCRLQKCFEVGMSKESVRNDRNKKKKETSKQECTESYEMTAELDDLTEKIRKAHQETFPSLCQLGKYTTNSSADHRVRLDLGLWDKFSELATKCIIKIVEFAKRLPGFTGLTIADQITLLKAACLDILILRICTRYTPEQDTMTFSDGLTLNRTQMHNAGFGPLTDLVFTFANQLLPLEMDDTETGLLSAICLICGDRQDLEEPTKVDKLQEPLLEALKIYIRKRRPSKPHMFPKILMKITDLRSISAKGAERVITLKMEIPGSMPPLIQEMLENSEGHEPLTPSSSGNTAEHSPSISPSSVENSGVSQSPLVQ
Sequence of Retinoic acid receptor alpha (Homo sapiens) (P10276 whole entry, looked up, the tested form may be a part): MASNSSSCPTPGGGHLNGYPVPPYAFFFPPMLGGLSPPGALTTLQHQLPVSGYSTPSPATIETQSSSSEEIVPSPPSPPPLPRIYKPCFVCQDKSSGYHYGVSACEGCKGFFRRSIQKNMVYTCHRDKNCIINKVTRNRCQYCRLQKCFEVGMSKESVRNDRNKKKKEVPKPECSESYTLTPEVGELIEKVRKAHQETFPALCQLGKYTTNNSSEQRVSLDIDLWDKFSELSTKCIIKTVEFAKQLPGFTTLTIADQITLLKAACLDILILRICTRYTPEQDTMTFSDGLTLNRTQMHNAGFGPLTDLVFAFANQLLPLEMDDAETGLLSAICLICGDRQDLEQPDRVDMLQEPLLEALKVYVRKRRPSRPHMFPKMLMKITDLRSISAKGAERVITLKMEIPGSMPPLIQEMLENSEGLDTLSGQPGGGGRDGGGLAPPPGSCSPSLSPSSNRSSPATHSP
Sequence of Cellular tumor antigen p53 (Homo sapiens) (P04637 whole entry, looked up): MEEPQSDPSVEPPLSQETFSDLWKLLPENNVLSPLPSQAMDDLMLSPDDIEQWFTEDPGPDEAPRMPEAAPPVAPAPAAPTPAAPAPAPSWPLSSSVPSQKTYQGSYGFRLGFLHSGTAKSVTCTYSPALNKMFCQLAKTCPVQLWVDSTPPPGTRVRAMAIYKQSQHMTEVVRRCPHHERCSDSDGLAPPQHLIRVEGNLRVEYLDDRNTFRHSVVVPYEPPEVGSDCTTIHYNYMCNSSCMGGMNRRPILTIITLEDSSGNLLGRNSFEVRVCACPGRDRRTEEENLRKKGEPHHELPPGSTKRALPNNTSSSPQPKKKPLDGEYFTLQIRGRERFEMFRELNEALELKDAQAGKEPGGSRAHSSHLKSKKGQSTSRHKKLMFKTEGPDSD
Sequence of human Peroxisome Proliferator-activated Receptor alpha (PPARa), PPARA (gene 5465) (Q07869 whole entry, looked up): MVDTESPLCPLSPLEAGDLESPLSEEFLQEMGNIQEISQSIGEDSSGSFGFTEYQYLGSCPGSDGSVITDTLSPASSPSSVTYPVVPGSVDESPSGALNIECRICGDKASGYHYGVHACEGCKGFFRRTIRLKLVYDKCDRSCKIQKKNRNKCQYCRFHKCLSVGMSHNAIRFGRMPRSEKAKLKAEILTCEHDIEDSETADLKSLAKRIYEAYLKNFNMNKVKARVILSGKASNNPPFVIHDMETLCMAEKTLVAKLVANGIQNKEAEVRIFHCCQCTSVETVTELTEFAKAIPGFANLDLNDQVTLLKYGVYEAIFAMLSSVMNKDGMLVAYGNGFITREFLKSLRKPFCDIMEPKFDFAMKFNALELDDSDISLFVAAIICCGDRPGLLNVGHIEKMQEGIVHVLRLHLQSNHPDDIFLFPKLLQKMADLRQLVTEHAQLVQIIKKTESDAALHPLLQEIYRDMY

CCCN(C1CCN(C(=O)C2CCNCC2)CC1)[C@@H]1CCc2ccc(OC)cc2C1
active: [1] 155 µM | [6] 146 µM
not listed: [9] | [10]
inactive: all other assays above

COc1ccc2sc(C(=O)Nc3nnn[nH]3)c(OC(C)C)c2c1
inactive: [6] | [7]
active: [1] 71.4 µM | [2] 22.5 µM | [3] 5.51 µM | [4] 23.7 µM | [5] 23.3 µM | [8] 26.4 µM

CCCCC(CC)COC(=O)CCCCCCCCC(=O)OCC(CC)CCCC (stereo not drawn)
not listed: [9] | [10]
inactive: all other assays above

CC(C)=CCCC(C)=CC=O
active: [6] 58.6 µM
not listed: [9] | [10]
inactive: all other assays above

CC(=O)OCCC(C)C
not listed: [7] | [9] | [10]
inactive: all other assays above

CN(C)c1ccc(N=NS(=O)(=O)O)cc1
active: [2] 5.79 µM | [4] 6.47 µM
inactive: [1] | [3] | [5] | [7] | [8]

C=CCCCCCCCCC(=O)O
active: [6] 26.7 µM
not listed: [7]
inactive: all other assays above

CCOC(=O)COc1ccc2c(c1)CC(NCC(O)c1cccc(Cl)c1)CC2 (stereo not drawn)
active: [1] 49.8 µM | [2] 33 µM | [3] 28.5 µM | [4] 27.5 µM | [5] 34.3 µM | [6] 33 µM | [8] 28.4 µM
inactive: [7] | [9]

CCOC(=O)c1ccc(C2CCC(NC[C@H](O)COc3ccc(O)c(NS(C)(=O)=O)c3)CC2)cc1 (stereo partly drawn)
active: [1] 50 µM | [3] 31.2 µM | [4] 30.5 µM | [6] 54.8 µM | [9] 52.3 µM
inactive: [2] | [5] | [8] | [10]

CC[C@H]1CC[C@H](NCc2cc3c(cc2OC)[C@H]2C[C@H]2C(=O)N3C)[C@H](c2ccccc2)N1
active: [1] 100 µM
not listed: [5] | [10]
inactive: all other assays above

On1ccccc1=S
active: [2] 18.6 µM | [3] 28.4 µM | [4] 24.7 µM | [5] 16.1 µM | [8] 24 µM
inactive: [1]

CC(C)CC(C)(O)C#CC(C)(O)CC(C)C (stereo not drawn)
inactive: [1] | [2] | [3] | [4] | [5] | [8]

CC1=CC(=O)CC(C)(C)C1
inactive: [1] | [2] | [3] | [4] | [5] | [8]

CC1(C)C(=O)N(Br)C(=O)N1Br
not listed: [6] | [9] | [10]
inactive: all other assays above

CCCC(=O)OCC
inactive: [1] | [2] | [3] | [4] | [5] | [8]

O=C1OC(=O)C2C3C=CC(C3)C12 (stereo not drawn)
not listed: [5] | [9] | [10]
inactive: all other assays above

CCN(C(=O)c1cc(C)cc(OC[C@H](C)Nc2ccncc2)c1)C(C)C
not listed: [6] | [7]
inactive: all other assays above

CNS(=O)(=O)c1cc(C(=O)N2CCC(CCN3C4CCC3CC(n3c(C)nc5ccccc53)C4)(c3cccc(F)c3)CC2)c(Cl)cc1F (stereo not drawn)
inactive: [2] | [7] | [8] | [9]
active: [1] 6.99 µM | [3] 16.7 µM | [4] 13.5 µM | [5] 30.9 µM

COC(=O)c1ccccc1O
not listed: [6]
inactive: all other assays above

CCOCCOCCOCCO
inactive: [1] | [2] | [3] | [4] | [5] | [8]

NC(=O)NO
not listed: [6] | [9]
inactive: all other assays above
